In PubChem BioAssay AID1159580 (chemical genetic matrix, 2015):
Several values for one entry are separate records, joined by “and”; a condition that tells them apart may be missing. Equal values may be shown once. The campaign covered roughly 5,500 compounds. About 2,000 (36%) were called active. Inconclusive results (about 18%) are left out. Cut-off read from the data, not from the text of the source: active = normalized growth mostly below about 0.91 (no sharp cut-off); inconclusive = no clear call, values can overlap the other calls; inactive = mostly above about 0.92. The list shows a part of the results.

Assay: chemical genetic growth profiling, strain panel (AID 1159580);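 note: tested at 20 µM; growth read once vehicle control cultures reached saturation at 30 °C; 1 = growth at the plate median or of vehicle wells; lower values mean less growth of the strain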
Details: S. cerevisiae deletion strains, growth OD

Measured: normalized growth

O=C(/C=C/c1ccc(O)cc1)c1ccc(O)cc1O
inactive: locus YAL013W, strain DEP1, stronger effect = lower value 0.996 and 0.982 | locus YAL021C, strain ccr4, stronger effect = lower value 0.981 | locus YAL026C, strain drs2, stronger effect = lower value 1.02 | locus YAL030W, strain snc1, stronger effect = lower value 1.01 | locus YAL040C, strain CLN3, stronger effect = lower value 0.986 | locus YBL061C, strain skt5, stronger effect = lower value 1 | locus YBR009C, strain hhf1, stronger effect = lower value 0.999 | locus YBR021W, strain FUR4, stronger effect = lower value 1.04 | locus YBR023C, strain chs3, stronger effect = lower value 0.997 | locus YBR171W, strain sec66, stronger effect = lower value 1.01 | locus YBR229C, strain ROT2, stronger effect = lower value 0.987 | locus YBR231C, strain swc5, stronger effect = lower value 0.979 | locus YBR279W, strain paf1, stronger effect = lower value 0.99 | locus YCL011C, strain gbp2, stronger effect = lower value 0.995 | locus YCL016C, strain dcc1, stronger effect = lower value 0.991 | locus YCL029C, strain bik1, stronger effect = lower value 0.945 | locus YCL061C, strain MRC1 (second series), stronger effect = lower value 1.01 | locus YCL069W, strain vba3, stronger effect = lower value 1.01 | locus YCR088W, strain abp1, stronger effect = lower value 1.01 | locus YDL005C, strain med2, stronger effect = lower value 1.02 | locus YDL035C, strain GPR1, stronger effect = lower value 0.98 | locus YDL040C, strain nat1, stronger effect = lower value 1 | locus YDL074C, strain BRE1, stronger effect = lower value 0.912 | locus YDL101C, strain DUN1, stronger effect = lower value 1 | locus YDL185W, strain tfp1, stronger effect = lower value 0.919 | locus YDL192W, strain arf1, stronger effect = lower value 0.948 | locus YDR001C, strain nth1, stronger effect = lower value 1 | locus YDR069C, strain doa4, stronger effect = lower value 1 | locus YDR101C, strain arx1, stronger effect = lower value 0.96 | locus YDR137W, strain rgp1, stronger effect = lower value 1.08 | locus YDR150W, strain NUM1, stronger effect = lower value 0.991 and 1.01 | locus YDR159W, strain sac3, stronger effect = lower value 0.99 | locus YDR162C, strain NBP2, stronger effect = lower value 1.02 | locus YDR195W, strain ref2 1.04 | locus YDR297W, strain sur2, stronger effect = lower value 1 | locus YDR318W, strain mcm21, stronger effect = lower value 0.966 | locus YDR334W, strain swr1, stronger effect = lower value 1 | locus YDR335W, strain msn5, stronger effect = lower value 1.02 | locus YDR363W, strain ESC2, stronger effect = lower value 1.01 | locus YDR388W, stronger effect = lower value 0.96 | locus YDR392W, strain spt3, stronger effect = lower value 0.892 | locus YDR502C, strain sam2, stronger effect = lower value 0.963 | locus YEL003W, strain gim4, stronger effect = lower value 1.01 | locus YEL037C, strain rad23, stronger effect = lower value 1.01 | locus YEL061C, strain CIN8 (second series), stronger effect = lower value 1.01 | locus YEL061C, strain CIN8, stronger effect = lower value 0.992 | locus YER002W, strain NOP16, stronger effect = lower value 0.985 | locus YER015W, strain faa2, stronger effect = lower value 1 | locus YER016W, strain bim1, stronger effect = lower value 1.01 | locus YER110C, stronger effect = lower value 0.955 | locus YER111C, strain swi4, stronger effect = lower value 1.02 | locus YER155C, strain BEM2 (second series), stronger effect = lower value 0.97 | locus YER155C, strain BEM2, stronger effect = lower value 0.972 | locus YER167W, strain BCK2, stronger effect = lower value 0.971 | locus YFR010W, strain ubp6, stronger effect = lower value 1.02 | locus YGL078C, strain dbp3, stronger effect = lower value 1.01 | locus YGL086W, strain mad1, stronger effect = lower value 0.958 | locus YGL167C, strain pmr1, stronger effect = lower value 1.02 | locus YGL173C, strain kem1, stronger effect = lower value 1.02 | locus YGL227W, strain vid30, stronger effect = lower value 1.01 | locus YGL240W, strain doc1, stronger effect = lower value 0.994 | locus YGL248W, strain PDE1, stronger effect = lower value 1.01 | locus YGL253W, strain hxk2, stronger effect = lower value 0.987 | locus YGR078C, strain PAC10, stronger effect = lower value 0.997 and 0.992 | locus YGR135W, strain pre9, stronger effect = lower value 0.941 | locus YGR252W, strain gcn5, stronger effect = lower value 0.935 | locus YHR013C, strain ard1, stronger effect = lower value 1.03 | locus YHR027C, strain rpn1, stronger effect = lower value 1.01 | locus YHR030C, strain SLT2, stronger effect = lower value 0.98 and 0.955 | locus YHR079C, strain IRE1 (second series), stronger effect = lower value 0.959 | locus YHR079C, strain IRE1, stronger effect = lower value 0.895 | locus YHR094C, strain hxt1, stronger effect = lower value 0.965 | locus YHR129C, strain ARP1, stronger effect = lower value 0.978 | locus YHR142W, strain chs7, stronger effect = lower value 0.985 | locus YHR200W, strain rpn10, stronger effect = lower value 0.944 | locus YIL066C, strain RNR3, stronger effect = lower value 0.975 | locus YIL073C, strain SPO22, stronger effect = lower value 0.96 | locus YIL125W, strain kgd1, stronger effect = lower value 0.963 | locus YIR030C, strain dcg1, stronger effect = lower value 0.973 | locus YJL092W, strain hpr5, stronger effect = lower value 1.01 | locus YJL095W, strain BCK1 (second series), stronger effect = lower value 1.01 | locus YJL095W, strain BCK1, stronger effect = lower value 1.01 and 0.977 | locus YJL115W, strain asf1, stronger effect = lower value 1.02 | locus YJL129C, strain trk1, stronger effect = lower value 0.983 | locus YJL134W, strain LCB3, stronger effect = lower value 0.97 | locus YJL154C, strain vps35, stronger effect = lower value 1.02 | locus YJL164C, strain tpk1, stronger effect = lower value 0.986 | locus YJL166W, strain qcr8, stronger effect = lower value 1.01 | locus YJL168C, strain set2, stronger effect = lower value 0.963 | locus YJL187C, strain SWE1 (second series), stronger effect = lower value 0.994 | locus YJR043C, strain POL32, stronger effect = lower value 0.961 | locus YJR066W, strain TOR1, stronger effect = lower value 0.904
